According to article PMC7862700, “An all-to-all approach to the identification of sequence-specific readers for epigenetic DNA modifications on cytosine”:

Columns and labels:
Experiment in all cases: DAPPL (digital affinity profiling via proximity ligation, sequencing); 10 mM Tris-HCl pH 7.5, 50 mM NaCl, 1 mM DTT, 4% glycerol, room temperature, 30 min; GST-TFs on glutathione beads, 16-mer random dsDNA library, 0.1% formaldehyde crosslink after washing; high values mean tight binding
[1] = biological target: T1, FLI1 (Homo sapiens, UniProt Q01543 1-452); conditions: protein: recombinant; tags: N-terminal GST; dsDNA, one strand shown
T1 sequence: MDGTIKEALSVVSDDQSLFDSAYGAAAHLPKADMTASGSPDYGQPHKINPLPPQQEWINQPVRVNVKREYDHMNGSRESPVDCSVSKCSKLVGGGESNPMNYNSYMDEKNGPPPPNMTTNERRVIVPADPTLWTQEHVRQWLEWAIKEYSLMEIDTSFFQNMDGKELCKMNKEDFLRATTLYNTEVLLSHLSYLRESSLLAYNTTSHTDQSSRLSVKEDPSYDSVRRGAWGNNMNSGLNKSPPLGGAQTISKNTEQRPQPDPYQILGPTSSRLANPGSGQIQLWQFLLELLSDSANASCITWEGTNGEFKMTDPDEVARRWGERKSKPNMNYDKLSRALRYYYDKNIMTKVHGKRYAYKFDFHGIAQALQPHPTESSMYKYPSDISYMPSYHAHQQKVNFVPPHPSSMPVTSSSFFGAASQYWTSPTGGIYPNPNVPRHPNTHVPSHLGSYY
Summary of the method: (§1)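 A tag-only sample was pooled with DNA-barcoded human transcription factors that had been expressed in yeast as GST fusions and captured on glutathione beads. The pools were incubated for 30 min at room temperature with 200 nmole of a random double-stranded 16-mer DNA library in Tris/NaCl/DTT/glycerol buffer, then washed, crosslinked with 0.1% formaldehyde, proximity-ligated (BsaI/T4 ligase, 1 h, 37 °C), PCR-amplified and sequenced on an Illumina NextSeq500. Binding signal is each hexamer's read frequency for a factor divided by its frequency for the tag-only sample.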

[2] = biological target: T2, ELK1 (Homo sapiens, UniProt P19419 1-428); conditions: protein: recombinant; tags: N-terminal GST; dsDNA, one strand shown
T2 sequence: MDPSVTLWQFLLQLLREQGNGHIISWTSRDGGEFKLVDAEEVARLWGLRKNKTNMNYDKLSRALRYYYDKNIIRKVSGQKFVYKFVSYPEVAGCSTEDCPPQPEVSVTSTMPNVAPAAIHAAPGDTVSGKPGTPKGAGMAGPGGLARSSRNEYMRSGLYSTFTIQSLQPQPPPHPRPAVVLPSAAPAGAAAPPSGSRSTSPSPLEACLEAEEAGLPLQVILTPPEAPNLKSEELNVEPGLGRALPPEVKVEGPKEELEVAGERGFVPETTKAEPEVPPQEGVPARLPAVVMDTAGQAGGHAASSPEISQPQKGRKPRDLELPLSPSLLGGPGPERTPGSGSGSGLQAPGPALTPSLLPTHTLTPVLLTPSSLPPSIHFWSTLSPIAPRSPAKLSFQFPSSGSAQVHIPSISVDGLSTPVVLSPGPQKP
Summary of the method: as §1

[3] = biological target: T3, GABPA (Homo sapiens, UniProt Q06546 1-454); conditions: protein: recombinant; tags: N-terminal GST; dsDNA, one strand shown
T3 sequence: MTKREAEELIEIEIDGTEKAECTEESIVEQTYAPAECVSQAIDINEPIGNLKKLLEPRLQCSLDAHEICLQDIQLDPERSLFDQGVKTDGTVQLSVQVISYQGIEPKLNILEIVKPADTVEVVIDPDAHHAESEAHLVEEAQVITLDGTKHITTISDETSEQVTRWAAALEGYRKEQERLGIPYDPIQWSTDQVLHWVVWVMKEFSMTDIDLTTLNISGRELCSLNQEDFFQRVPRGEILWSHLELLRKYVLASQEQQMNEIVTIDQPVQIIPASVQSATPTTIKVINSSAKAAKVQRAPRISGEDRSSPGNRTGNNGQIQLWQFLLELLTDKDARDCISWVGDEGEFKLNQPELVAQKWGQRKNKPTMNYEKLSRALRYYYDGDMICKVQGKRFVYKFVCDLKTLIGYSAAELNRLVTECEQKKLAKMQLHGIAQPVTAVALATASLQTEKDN
Summary of the method: as §1

[4] = biological target: T4, ERG (Homo sapiens, UniProt P11308 1-479); conditions: protein: recombinant; tags: N-terminal GST; dsDNA, one strand shown
T4 sequence: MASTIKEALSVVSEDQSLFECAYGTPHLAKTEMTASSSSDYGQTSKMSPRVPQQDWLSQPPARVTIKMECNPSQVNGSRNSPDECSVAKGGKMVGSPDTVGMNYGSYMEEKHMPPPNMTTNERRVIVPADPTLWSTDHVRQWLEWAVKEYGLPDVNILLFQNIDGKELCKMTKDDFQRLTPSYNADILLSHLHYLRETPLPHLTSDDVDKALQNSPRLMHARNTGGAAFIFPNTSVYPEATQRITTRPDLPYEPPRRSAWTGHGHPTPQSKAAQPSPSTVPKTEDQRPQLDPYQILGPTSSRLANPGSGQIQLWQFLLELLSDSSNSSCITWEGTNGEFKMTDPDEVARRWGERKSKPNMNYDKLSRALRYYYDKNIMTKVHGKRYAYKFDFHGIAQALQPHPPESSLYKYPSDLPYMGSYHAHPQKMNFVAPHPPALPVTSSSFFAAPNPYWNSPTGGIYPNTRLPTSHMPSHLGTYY
Summary of the method: as §1

[5] = biological target: ELF1 (Homo sapiens, UniProt P32519 1-619); conditions: protein: recombinant; tags: N-terminal GST; dsDNA, one strand shown
ELF1, sequence (P32519 whole entry): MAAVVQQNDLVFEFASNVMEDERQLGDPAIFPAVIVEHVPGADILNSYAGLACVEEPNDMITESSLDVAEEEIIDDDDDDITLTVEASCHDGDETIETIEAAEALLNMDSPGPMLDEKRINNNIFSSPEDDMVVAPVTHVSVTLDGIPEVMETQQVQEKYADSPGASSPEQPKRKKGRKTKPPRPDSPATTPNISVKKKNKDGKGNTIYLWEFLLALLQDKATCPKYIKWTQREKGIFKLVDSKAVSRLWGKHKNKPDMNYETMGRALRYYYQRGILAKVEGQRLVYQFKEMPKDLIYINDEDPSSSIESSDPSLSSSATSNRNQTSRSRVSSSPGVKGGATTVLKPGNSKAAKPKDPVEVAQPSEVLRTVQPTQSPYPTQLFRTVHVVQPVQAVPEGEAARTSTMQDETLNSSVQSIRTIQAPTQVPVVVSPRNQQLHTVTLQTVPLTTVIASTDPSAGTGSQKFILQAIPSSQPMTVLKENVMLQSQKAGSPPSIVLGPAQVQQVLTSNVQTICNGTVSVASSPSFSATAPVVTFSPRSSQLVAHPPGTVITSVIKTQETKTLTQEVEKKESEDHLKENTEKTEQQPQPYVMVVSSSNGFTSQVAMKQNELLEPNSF
Summary of the method: as §1

[6] = biological target: T5, EHF (Homo sapiens, UniProt Q9NZC4 1-300); conditions: protein: recombinant; tags: N-terminal GST; dsDNA, one strand shown
T5 sequence: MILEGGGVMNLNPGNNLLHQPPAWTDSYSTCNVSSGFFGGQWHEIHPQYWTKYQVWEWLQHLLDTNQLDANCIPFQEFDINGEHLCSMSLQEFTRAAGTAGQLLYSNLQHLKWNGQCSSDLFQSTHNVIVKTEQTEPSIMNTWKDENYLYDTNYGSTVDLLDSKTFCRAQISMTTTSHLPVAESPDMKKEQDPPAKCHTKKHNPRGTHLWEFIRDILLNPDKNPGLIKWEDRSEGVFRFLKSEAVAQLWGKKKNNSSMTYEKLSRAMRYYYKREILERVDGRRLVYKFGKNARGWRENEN
Summary of the method: as §1

[7] = biological target: SPI1 (Homo sapiens, UniProt P17947 1-270); conditions: protein: recombinant; tags: N-terminal GST; dsDNA, one strand shown
Summary of the method: as §1

[8] = biological target: SPIB (Homo sapiens, UniProt Q01892 1-262); conditions: protein: recombinant; tags: N-terminal GST; dsDNA, one strand shown
SPIB, sequence (Q01892 whole entry): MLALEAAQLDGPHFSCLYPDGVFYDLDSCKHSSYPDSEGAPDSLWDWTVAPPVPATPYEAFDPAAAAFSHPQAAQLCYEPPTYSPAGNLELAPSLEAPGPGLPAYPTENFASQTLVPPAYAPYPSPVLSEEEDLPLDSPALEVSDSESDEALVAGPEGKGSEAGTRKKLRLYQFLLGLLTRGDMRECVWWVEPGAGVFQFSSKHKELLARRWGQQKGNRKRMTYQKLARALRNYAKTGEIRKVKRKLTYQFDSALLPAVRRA
Summary of the method: as §1

[9] = biological target: T6, ELK3 (Homo sapiens, UniProt P41970 1-407); conditions: protein: recombinant; tags: N-terminal GST; dsDNA, one strand shown
T6 sequence: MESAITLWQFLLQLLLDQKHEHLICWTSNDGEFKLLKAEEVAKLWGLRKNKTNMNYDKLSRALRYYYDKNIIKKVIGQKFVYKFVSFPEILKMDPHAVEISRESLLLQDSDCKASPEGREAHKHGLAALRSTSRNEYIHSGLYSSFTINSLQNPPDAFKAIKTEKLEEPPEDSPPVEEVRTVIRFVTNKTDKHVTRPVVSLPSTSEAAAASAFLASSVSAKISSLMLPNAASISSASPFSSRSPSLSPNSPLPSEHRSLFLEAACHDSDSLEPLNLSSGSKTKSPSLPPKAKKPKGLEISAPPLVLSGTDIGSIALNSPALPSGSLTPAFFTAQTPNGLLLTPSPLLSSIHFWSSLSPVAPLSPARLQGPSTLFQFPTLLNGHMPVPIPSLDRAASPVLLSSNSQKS
Summary of the method: as §1

[10] = biological target: T7, FEV (Homo sapiens, UniProt Q99581 1-238); conditions: protein: recombinant; tags: N-terminal GST; dsDNA, one strand shown
T7 sequence: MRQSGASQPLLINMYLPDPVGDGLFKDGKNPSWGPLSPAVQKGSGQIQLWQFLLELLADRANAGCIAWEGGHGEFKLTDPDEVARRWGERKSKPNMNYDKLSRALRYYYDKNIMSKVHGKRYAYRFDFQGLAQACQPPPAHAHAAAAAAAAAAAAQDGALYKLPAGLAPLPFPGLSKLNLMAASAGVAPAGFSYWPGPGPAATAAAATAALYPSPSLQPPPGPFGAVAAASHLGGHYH
Summary of the method: as §1

[11] = biological target: ETV5 (Homo sapiens, UniProt P41161 1-510); conditions: protein: recombinant; tags: N-terminal GST; dsDNA, one strand shown
ETV5, sequence (P41161 whole entry): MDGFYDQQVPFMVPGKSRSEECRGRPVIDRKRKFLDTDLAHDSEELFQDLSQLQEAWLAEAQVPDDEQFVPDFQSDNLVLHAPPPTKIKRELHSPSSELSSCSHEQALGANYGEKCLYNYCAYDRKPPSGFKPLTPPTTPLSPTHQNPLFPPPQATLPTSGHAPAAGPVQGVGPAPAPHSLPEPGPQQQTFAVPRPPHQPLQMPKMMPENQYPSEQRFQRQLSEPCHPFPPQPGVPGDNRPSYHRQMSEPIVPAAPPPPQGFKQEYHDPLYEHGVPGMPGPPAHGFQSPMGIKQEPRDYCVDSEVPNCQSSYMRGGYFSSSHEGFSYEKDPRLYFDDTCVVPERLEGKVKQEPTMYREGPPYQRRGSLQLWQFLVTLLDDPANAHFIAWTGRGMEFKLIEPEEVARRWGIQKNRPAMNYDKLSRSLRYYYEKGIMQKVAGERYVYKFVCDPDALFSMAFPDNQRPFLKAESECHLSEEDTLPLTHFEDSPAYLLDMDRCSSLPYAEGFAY
Summary of the method: as §1

[12] = biological target: HSF1 (Homo sapiens, UniProt Q00613 1-529); conditions: protein: recombinant; tags: N-terminal GST; chain copies: 3; dsDNA, one strand shown
HSF1, sequence (Q00613 whole entry): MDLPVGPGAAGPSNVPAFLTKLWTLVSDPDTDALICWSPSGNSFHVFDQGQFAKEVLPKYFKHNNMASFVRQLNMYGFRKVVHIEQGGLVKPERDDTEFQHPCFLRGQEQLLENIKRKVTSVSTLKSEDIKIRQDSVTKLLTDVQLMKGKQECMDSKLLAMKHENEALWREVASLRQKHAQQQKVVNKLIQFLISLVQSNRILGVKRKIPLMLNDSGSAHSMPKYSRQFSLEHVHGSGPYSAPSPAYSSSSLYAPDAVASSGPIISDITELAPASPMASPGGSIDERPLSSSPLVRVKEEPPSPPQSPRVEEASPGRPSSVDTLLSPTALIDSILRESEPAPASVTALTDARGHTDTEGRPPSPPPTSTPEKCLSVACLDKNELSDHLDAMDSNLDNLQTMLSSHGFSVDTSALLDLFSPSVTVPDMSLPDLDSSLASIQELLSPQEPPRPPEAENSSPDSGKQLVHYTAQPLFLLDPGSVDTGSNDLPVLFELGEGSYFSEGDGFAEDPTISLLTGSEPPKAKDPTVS
Summary of the method: as §1

[13] = biological target: T8, SPIC (Homo sapiens, UniProt Q8N5J4 1-248); conditions: protein: recombinant; tags: N-terminal GST; dsDNA, one strand shown
T8 sequence: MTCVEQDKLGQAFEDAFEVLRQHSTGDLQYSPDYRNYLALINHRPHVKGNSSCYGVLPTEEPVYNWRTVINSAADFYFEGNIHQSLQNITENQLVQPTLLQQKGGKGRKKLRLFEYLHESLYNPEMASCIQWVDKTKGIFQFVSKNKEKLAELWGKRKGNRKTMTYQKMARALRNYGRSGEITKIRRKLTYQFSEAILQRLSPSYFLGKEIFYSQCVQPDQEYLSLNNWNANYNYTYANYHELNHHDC
Summary of the method: as §1

[14] = biological target: ELF4 (Homo sapiens, UniProt Q99607 1-663); conditions: protein: recombinant; tags: N-terminal GST; dsDNA, one strand shown
ELF4, sequence (Q99607 whole entry): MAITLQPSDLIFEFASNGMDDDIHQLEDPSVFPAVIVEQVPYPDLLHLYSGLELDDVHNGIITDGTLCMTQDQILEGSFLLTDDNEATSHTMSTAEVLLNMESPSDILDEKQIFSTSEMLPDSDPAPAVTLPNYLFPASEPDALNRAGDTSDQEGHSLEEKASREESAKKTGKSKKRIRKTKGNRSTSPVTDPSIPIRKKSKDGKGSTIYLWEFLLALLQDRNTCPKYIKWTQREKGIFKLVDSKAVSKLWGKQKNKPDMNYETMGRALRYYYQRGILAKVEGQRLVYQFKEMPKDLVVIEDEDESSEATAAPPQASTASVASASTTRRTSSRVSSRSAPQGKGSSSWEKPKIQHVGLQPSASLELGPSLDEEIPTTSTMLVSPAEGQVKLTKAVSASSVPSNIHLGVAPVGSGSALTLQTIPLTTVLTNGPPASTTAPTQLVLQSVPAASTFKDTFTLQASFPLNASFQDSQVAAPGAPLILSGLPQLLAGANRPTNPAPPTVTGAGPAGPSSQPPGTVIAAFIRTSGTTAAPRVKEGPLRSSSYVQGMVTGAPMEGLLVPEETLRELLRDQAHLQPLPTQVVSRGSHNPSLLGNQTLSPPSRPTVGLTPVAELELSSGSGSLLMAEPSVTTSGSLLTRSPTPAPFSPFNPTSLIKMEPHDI
Summary of the method: as §1

[15] = biological target: T9, ELK4 (Homo sapiens, UniProt P28324-2 1-405); conditions: protein: recombinant; tags: N-terminal GST; dsDNA, one strand shown
T9 sequence: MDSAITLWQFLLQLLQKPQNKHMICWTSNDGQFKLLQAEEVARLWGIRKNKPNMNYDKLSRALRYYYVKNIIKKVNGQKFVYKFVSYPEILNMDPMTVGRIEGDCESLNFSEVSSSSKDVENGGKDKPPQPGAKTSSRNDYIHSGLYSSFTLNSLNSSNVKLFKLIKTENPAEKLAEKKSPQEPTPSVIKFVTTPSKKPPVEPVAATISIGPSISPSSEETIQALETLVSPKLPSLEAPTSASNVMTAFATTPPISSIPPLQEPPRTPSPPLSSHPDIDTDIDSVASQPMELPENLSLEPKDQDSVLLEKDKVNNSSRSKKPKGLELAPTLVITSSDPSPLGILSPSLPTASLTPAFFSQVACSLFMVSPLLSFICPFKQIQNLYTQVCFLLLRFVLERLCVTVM
Summary of the method: as §1

[16] = biological target: T10, ETV2 (Homo sapiens, UniProt O00321 1-342); conditions: protein: recombinant; tags: N-terminal GST; dsDNA, one strand shown
T10 sequence: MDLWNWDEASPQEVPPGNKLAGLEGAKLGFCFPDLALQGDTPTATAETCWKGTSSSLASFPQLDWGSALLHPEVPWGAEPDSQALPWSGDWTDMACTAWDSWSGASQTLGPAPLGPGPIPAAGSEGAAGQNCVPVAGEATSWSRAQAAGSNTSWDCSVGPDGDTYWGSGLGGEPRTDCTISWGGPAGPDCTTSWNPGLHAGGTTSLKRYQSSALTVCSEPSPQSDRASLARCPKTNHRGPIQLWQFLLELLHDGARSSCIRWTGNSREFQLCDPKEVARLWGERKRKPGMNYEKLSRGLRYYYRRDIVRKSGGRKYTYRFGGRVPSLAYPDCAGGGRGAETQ
Summary of the method: as §1

[17] = biological target: T11, ELF3 (Homo sapiens, UniProt P78545 1-371); conditions: protein: recombinant; tags: N-terminal GST; dsDNA, one strand shown
T11 sequence: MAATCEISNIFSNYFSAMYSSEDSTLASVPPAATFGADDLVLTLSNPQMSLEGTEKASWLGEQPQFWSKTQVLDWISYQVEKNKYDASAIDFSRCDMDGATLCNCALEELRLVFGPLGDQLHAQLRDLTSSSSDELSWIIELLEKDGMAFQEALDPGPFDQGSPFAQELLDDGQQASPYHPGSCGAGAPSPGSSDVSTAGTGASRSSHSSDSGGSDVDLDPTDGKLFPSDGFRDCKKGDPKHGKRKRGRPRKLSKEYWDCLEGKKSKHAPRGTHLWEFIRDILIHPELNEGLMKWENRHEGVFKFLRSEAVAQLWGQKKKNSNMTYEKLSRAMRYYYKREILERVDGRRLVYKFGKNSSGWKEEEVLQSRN
Summary of the method: as §1

[18] = biological target: CRX (Homo sapiens, UniProt O43186 1-299); conditions: protein: recombinant; tags: N-terminal GST; dsDNA, one strand shown
CRX, sequence (O43186 whole entry): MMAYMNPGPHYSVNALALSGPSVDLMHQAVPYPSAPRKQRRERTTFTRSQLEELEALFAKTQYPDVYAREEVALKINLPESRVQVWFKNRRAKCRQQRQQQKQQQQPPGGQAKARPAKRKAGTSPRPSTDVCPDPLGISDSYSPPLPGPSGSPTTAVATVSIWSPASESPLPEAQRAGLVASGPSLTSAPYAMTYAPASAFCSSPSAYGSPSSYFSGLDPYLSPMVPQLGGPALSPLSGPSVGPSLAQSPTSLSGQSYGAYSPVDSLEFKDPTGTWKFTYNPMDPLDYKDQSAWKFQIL
Summary of the method: as §1

[19] = biological target: ETV1 (Homo sapiens, UniProt P50549 1-477); conditions: protein: recombinant; tags: N-terminal GST; dsDNA, one strand shown
ETV1, sequence (P50549 whole entry): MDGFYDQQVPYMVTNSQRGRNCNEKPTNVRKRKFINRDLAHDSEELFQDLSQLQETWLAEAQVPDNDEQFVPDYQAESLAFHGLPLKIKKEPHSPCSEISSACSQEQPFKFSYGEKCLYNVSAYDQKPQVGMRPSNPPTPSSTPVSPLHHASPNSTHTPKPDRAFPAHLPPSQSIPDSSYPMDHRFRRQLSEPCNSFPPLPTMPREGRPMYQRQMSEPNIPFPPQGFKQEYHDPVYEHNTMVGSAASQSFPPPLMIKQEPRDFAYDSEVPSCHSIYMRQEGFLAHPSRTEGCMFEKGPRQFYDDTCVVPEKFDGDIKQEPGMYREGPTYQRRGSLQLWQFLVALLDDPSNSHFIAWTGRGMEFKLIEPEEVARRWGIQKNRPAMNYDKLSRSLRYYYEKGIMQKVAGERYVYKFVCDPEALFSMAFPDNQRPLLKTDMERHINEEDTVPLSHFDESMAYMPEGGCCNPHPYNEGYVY
Summary of the method: as §1

Sequence: TAAATA
- binding signal [1]: 1.23 fold enrichment (6-mer frequency, TF over GST control)
- binding signal [2]: 1.18 fold enrichment (6-mer frequency, TF over GST control)
- binding signal [3]: 1.21 fold enrichment (6-mer frequency, TF over GST control)
- binding signal [4]: 1.2 fold enrichment (6-mer frequency, TF over GST control)
- binding signal [5]: 1.21 fold enrichment (6-mer frequency, TF over GST control)
- binding signal [6]: 1.23 fold enrichment (6-mer frequency, TF over GST control)
- binding signal [7]: 1.29 fold enrichment (6-mer frequency, TF over GST control)
- binding signal [8]: 1.35 fold enrichment (6-mer frequency, TF over GST control)
- binding signal [9]: 1.33 fold enrichment (6-mer frequency, TF over GST control)
- binding signal [10]: 1.19 fold enrichment (6-mer frequency, TF over GST control)
- binding signal [11]: 1.27 fold enrichment (6-mer frequency, TF over GST control)
- binding signal [12]: 1.6 fold enrichment (6-mer frequency, TF over GST control)
- binding signal [13]: 1.17 fold enrichment (6-mer frequency, TF over GST control)
- binding signal [14]: 1.26 fold enrichment (6-mer frequency, TF over GST control)
- binding signal [15]: 1.27 fold enrichment (6-mer frequency, TF over GST control)
- binding signal [16]: 1.36 fold enrichment (6-mer frequency, TF over GST control)
- binding signal [17]: 1.3 fold enrichment (6-mer frequency, TF over GST control)
- binding signal [18]: 2.12 fold enrichment (6-mer frequency, TF over GST control)
- binding signal [19]: 1.24 fold enrichment (6-mer frequency, TF over GST control)
